# JMJD2A Tudor inh – blocks the human JMJD2A Tudor domain; AlphaScreen JMJD2A-Tudor / H3K4me3 peptide binding; actives 4.4% (n = 390,000); AID 504339; Potency, µM (series often up to 114 µM), for inactives: top-dose activity change, negative = inhibition, hits mostly inhibitors; also: % is scaled to controls: 0 for no effect and ±100 for the full control effect; nearly all actives have a fitted effect of over 50% in size
# BAZ2B inh – BAZ2B (human) inhibition; actives 4.4% (n = 360,000); Q9UIF8; Potency, µM (series often up to 114 µM), without a hit: at the highest dose activity change, negative = inhibition, hits mostly inhibitors; AlphaScreen BAZ2B-H3K14Ac peptide displacement; also: % is scaled to controls: 0 for no effect and ±100 for the full control effect; nearly all actives have a fitted effect of over 60% in size
#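 Protein-peptide AlphaScreen: BAZ2B 50 nM, b-H3K14Ac 50 nM, 1x PBS pH 7.4 + 0.01% Tween-20. Preincubation 30 min RT; cpd 30 min RT (top 110 uM); beads 20 min RT, light-protected.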
# G9a block – G9a (human) methyltransferase inhibition; G9a H3K9 monomethylation, AlphaScreen, 2 h; Q96KQ7; AID 504332; Potency, µM (series often up to 102 µM), for inactives: at the highest dose activity, negative = inhibition, hits mostly inhibitors; actives 8.8% (n = 350,000); also: % is scaled to controls: 0 for no effect and ±100 for the full control effect; nearly all actives have a fitted effect of over 75% in size
#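 G9a (20 nM) was preincubated 15 min with compound, then reacted 2 h at room temperature with 500 nM biotin-H3K9 peptide and 20 µM SAM. Monomethyl-H3K9 detected by AlphaScreen using anti-H3K9me1 antibody.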
# GLS inhibitor – glutaminase GLS (human) inhibition; O94925; GLS enzymatic activity, qHTS titration; Potency, µM (top dose mostly 45.5 µM), inactives show at the top dose activity change, negative = inhibition, most hits filed as inhibitors; actives 0.21% (n = 410,000); also: % is scaled to controls: 0 for no effect and ±100 for the full control effect
#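 Assay buffer: 45 mM KH2PO4 pH 8.2, 0.02% Tween-20. hKGA acts on L-glutamine (1 mM solution added); product glutamate is reported by an oxidase/peroxidase Amplex Red coupling, with fluorescence taken at baseline and 30 min.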
# HP1b binding inh – blocks HP1-beta chromodomain binding to methylated histone tails; AID 540317; AlphaScreen HP1-beta / biotin-H3K9me3 peptide binding; actives 0.56% (n = 390,000); P83916; Potency, µM (doses to about 114 µM), inactives show at the top dose activity change, negative = inhibition, usual class: inhibitors; also: nearly all actives have a fitted effect of over 70% in size
#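 Compound inhibition of the preformed complex between 50 nM HP1-beta and 50 nM biotinylated H3K9me3 peptide was read by AlphaScreen. Buffer was PBS pH 7.4 with 0.01% Tween-20. Incubations ran 30 min at room temperature, with 10 ug/mL donor/acceptor beads.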
# Active calls of the source: *; i = inactive; ? = inconclusive; nt = no result shown; [ ] = dose if it differs, or a comment. Hits are enriched below; roughly 10% of the tested compounds scored in any of these assays. Calls follow the shape of the dose curve; as a rule, active = well fitted curve in the direction sought with a large enough effect; inconclusive = small, poorly fitted or top-dose-only effect, or another doubt; inactive = no such curve, though single readings can be large; an effect the other way counts as inactive or inconclusive. Potency is read from the fitted curve at half-maximal effect.
SMILES,JMJD2A Tudor inh,BAZ2B inh,G9a block,GLS inhibitor,HP1b binding inh
Cc1cccc(CN2CCCC(C(=O)N3CCc4ccccc4C3)C2)c1 (stereo not given),1%,50µM*,13µM*,nt,26%
O=C(CC1SC(=NCCc2ccccc2)N(/N=C/c2cccs2)C1=O)Nc1ccc(Cl)cc1 (stereo not given),-19%,-31%,25%[59 µM],-2%,6%
COc1ccc(CCn2c(C)c(C(C)=O)c3cc(OC(=O)c4ccco4)ccc32)cc1OC,-13%[11.4 µM],-34%,-4%[12.7 µM],1%,-30%
O=C(Nc1cccc2ccccc12)N1CC=C(c2ccccc2)CC1,-17%,1%,45µM*,9%,16%
Cc1ccccc1CNC(=O)CN1C(=O)CSc2ccc(S(=O)(=O)N(C)C)cc21,-13%,2%,-2%[59 µM],-11%,32%
COC(=O)c1ccc(NC(=O)CCn2cccc2)cc1,-26%,?,-14%[59 µM],-4%,5%
Cc1ccc(C(=O)NCCc2n[nH]c(=S)n2C)cc1,?,-1%,?,7%,32%
Cc1nc(NC(=O)c2ccc(Cl)cc2)sc1-c1csc(Nc2cccc(F)c2)n1,nt,-3%[57.1 µM],50µM*,nt,nt
O=c1c2cc(N3CCOCC3)ccc2[nH]c(=S)n1CCCN1CCCC1,79µM*,3%,?,30%,?
N#CC1=C(SCc2ccccc2)NC2=C(C(=O)CCC2)C1c1ccc2c(c1)OCO2 (stereo not given),45µM*,-38%,4%[2.33 µM],1%,-2%
O=C(O)c1cc(Sc2ccc(Br)cc2)nc2ccccc12,0%,1%,-40%,0%,28%
CC(=O)c1cccc(NC(=O)CCS(=O)(=O)c2cccc3nonc23)c1,1%,5%,-10%[12.7 µM],7%,17%
C=CCOC(=O)C1=C(C)OC(N)=C(C#N)C1c1ccccc1F (stereo not given),-12%,-2%,-1%,15%,42%
Cc1cccc(N2C(=O)C(O)=C(C(=O)c3cccs3)C2c2ccccc2)n1 (stereo not given),-6%,-16%,-49%,68%,47%
O=C(CSc1nc2ccccc2c(=O)[nH]1)c1ccc(O)cc1O,-8%,2%,?,16%,15%
O=S(=O)(Nc1ccc(N2CCCCC2)cc1)c1ccc(F)c(F)c1,?,32µM*,13µM*,59%,-37%
CCOc1ccccc1N(C)C(=O)C1CCN(S(=O)(=O)c2cccc3nonc23)CC1,-4%,-29%,?,-5%,4%
Cc1cccc(-c2nc(CS(=O)CC(=O)NC3CCCC(C)C3C)c(C)o2)c1 (stereo not given),-20%,-32%,nt,1%,36%
OC[C@@H](O)[C@H](O)C(/C=N/Nc1ccccc1)=N\Nc1ccccc1,79µM*,?,?,?,?
CNC(=S)N(CCc1c(C)[nH]c2ccc(C)cc12)Cc1ccc(OC)c(OC)c1,?,32µM*,50µM*,2%,-2%
Clc1ccccc1OCCN1CCCCC1,22µM*,-3%,?,-6%,?
C/C(=N/N=C(/N)SCc1ccccc1)C(C)(C)C,-6%,-18%,10µM*,-2%,41%
COc1cccc(NC(=O)CN(C)C(=O)CCC(=O)c2cc(C)sc2C)c1,-13%,10%,-7%,5%,-3%
CCN(CC)S(=O)(=O)c1ccc(C(=O)NCc2n[nH]c(=S)n2-c2ccc(Cl)c(Cl)c2)cc1,-31%,-37%,16µM*,?,1%
Cc1ccc(NC(=O)C2COc3ccccc3O2)nc1 (stereo not given),-3%,6%,16%,0%,25%
SMILES,JMJD2A Tudor inh,BAZ2B inh,G9a block,GLS inhibitor,HP1b binding inh
COc1ccc(NC(=O)CN(C)C(C)C(=O)NC(=O)NC2CCCCC2)cc1 (stereo not given),-19%,-5%,nt,0%,18%
O=C(c1ccco1)N1CCN(S(=O)(=O)N2CCOCC2)CC1,-12%,5%,-4%,-1%,6%
COc1ccc(NS(=O)(=O)c2cc(NC(=O)c3cccs3)ccc2N2CCCC2)cc1,-28%,-13%,-16%[59 µM],0%,18%
CC(=O)n1cc(N(C(=O)CCl)c2ccc([N+](=O)[O-])cc2)c2ccccc21,-30%,-33%,50µM*,-12%,2%
CN(C)S(=O)(=O)c1cccc(NC(=S)N/N=C/C2CC=CCC2)c1 (stereo not given),13µM*,-25%,5.6µM*,2%,38%
COc1cc(C)nc(Nc2nc(C)c(C(C)=O)s2)n1,?,6%,-9%,?,?
CCOC(=O)c1c(NC(=O)C2Cc3ccccc3C(=O)O2)sc2c1CCCC2 (stereo not given),1%,nt,nt,7%,20%
CCN1CCN(C2=C(NS(=O)(=O)c3ccc(NC(C)=O)cc3)C(=O)c3ccccc3C2=O)CC1,7%,?,?,-9%,30%
Cc1ccc(NC(=S)NCC23C=CC(O2)C2C(=O)N(c4ccc(C)cc4)C(=O)C23)cc1 (stereo not given),89µM*,-27%,7.9µM*,7%,?
CC(C)OCCCNc1ncc2c(n1)CC(c1ccc(N(C)C)cc1)CC2=O (stereo not given),?,-38%,35µM*,27%,-9%
COc1ccccc1N=c1oc2cc(O)ccc2cc1C(=O)NCC1CCCO1 (stereo not given),-20%,-9%,23%[59 µM],3%,18%
O=C1c2ccccc2C(=O)N1CCCCCCc1ccccc1,292%,i,-1%[0.501 µM],-10%,i
O=C(NCc1ccco1)c1nn2c(C(F)(F)F)cc(-c3cccs3)nc2c1Br,-26%,?,50µM*,14%,18%
Cc1c(C(=O)NNC(=O)c2csc(N3CCOCC3)n2)cccc1[N+](=O)[O-],-9%,6%,21%[12.7 µM],9%,40%
O=C(NC1CCN(Cc2ccc(Cl)cc2)CC1)c1cn(-c2ccccc2)nc1-c1cccnc1,?,-2%,9%[59 µM],-1%,12%
NC(=O)N/N=C/c1c(Sc2nnnn2-c2ccccc2)nc2ccccn2c1=O,-1%,2%,50µM*,-6%,44%
O=C(CCCn1c(=O)c2cccn2c2cccnc21)NCCc1ccc(Cl)cc1,-12%,-24%,36%,-16%,19%
CCN(CC)c1ccc(/C=N/N2CC(=O)NC2=S)cc1,-17%,-1%,7.9µM*,16%,39%
Nc1cc2c(cc1C(=O)c1ccccc1)OCCO2,?,40µM*,nt,20%,-34%
O=C(CN1CCOCC1)Nc1cc(C(F)(F)F)ccc1Cl,?,6%,28%,-14%,-13%
CCc1ccc(/C([O-])=C(/C(=S)NCCN2CCOCC2)[n+]2ccccc2)cc1,-26%,-22%,25µM*,6%,-2%
COc1ccc(CC(=O)Nc2nc(-c3ccncc3)cs2)cc1,-18%,-14%,40µM*,1%,25%

# From PubChem
